What all share (experiment): NCI-60 one-dose screen, 48 h (100 = growth as untreated, 0 = no growth, -100 = all killed)
Conditions in all cases: 10 µM unless noted

Experiment [1] has as its system T-47D breast.
Experiment [2] has as its system BT-549 breast.
Experiment [3] concerns MDA-MB-435 melanoma.
The subject of experiment [4] is SW-620 colon.
In experiment [5] the test system is MCF7 breast.
In experiment [6] the test system is HCT-116 colon.
In experiment [7] the test system is HCC-2998 colon.
The test system of experiment [8] is KM12 colon.

The structures appear in SMILES notation. This is part of a sample that, as a whole, favours compounds with a hit. Of some 83,000 tested, about 20% had one in any assay.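 Values shown are percent growth following 48 h exposure of cells in 96-well plates to a single concentration of compound; below 10 was considered active.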 A number with no mark means an inactive call. Activity calls are given as the source filed them.

18 molecules from PubChem BioAssay (NCI) can be followed below.

On to `COc1cccc(N=CNc2cccc(OC)c2)c1`, for which the growth in experiment [1] is 92%; in experiment [2], 101%; in experiment [3], 102%; in experiment [4], 98.5%; in experiment [5] it was 92.2%; in experiment [6], 92.2%. The growth in experiment [7] was 98.9%; in experiment [8], 87.8%.

Regarding `CC(C)N(C(=O)c1ccccc1)C(C)C`, the growth was 99.5% in experiment [1]; 106% in experiment [2]; 107% in experiment [3]; 104% in experiment [4]; 97.8% in experiment [5]; 104% in experiment [6]. For the same molecule, the results for the growth in experiment [7] and in experiment [8] were 98.3% and 111%, respectively.

For the molecule `CCN(Cc1ccc(Cl)c(Cl)c1)c1ccc2nc(N)nc(N)c2c1C`, the growth in experiment [1] was -78% (active); in experiment [2], 46.4%; in experiment [3] it was -77.4% (active); in experiment [4] it was -78.2% (active); in experiment [5] it was -92.9% (active); in experiment [6], -82.4% (active). In addition, the growth is -93.6% (active) in experiment [7] and -92.6% (active) in experiment [8].

With `CCCc1cccc(CCC)c1NC(=O)Nc1cc(Cl)cc(Cl)c1`, the growth was 82.3% in experiment [1]; 86.6% in experiment [2]; 104% in experiment [3]; 123% in experiment [4]; 99.1% in experiment [5]; 91.2% in experiment [6]. Moreover, the values for the growth in experiment [7] and in experiment [8] were 116% and 101%, respectively.

With `NC(=O)OCCO`, the growth was 94.4% in experiment [1]; 94.9% in experiment [2]; 111% in experiment [3]; 106% in experiment [4]; 92.9% in experiment [5]; 90.6% in experiment [6]. The growth was 97.9% in experiment [7] and 98.7% in experiment [8].

`C=CC(C)C(C)(C)O` (centres undefined): the growth in experiment [1] was 89.2%; in experiment [2], 97.3%; in experiment [3], 102%; in experiment [4], 101%; in experiment [5], 101%; in experiment [6], 93.9%. For the same molecule, the growth was 106% in experiment [7] and 101% in experiment [8].

In the case of `CC(=O)NC(CCc1ccc(Cl)c(Cl)c1)c1cccc(O)c(=O)c1` (centres undefined), the growth in experiment [1] is 17.7%; in experiment [2], 19.3%; in experiment [3], 21.5%; in experiment [4], 23.8%; in experiment [5], 19.3%; in experiment [6], 15.9%. Besides, the figures for the growth in experiment [7] and in experiment [8] were 22.6% and 18.1%, respectively.

In the case of `COC1C(=O)CCC2(CO2)C1(O)C1(C)OC1CCC(C)C` (centres undefined), the growth in experiment [1] is 81.2%; in experiment [2] it was 77.4%; in experiment [3], 63.8%; in experiment [4] it was 60.5%; in experiment [5], 69.1%; in experiment [6], 52.5%. The values for the growth in experiment [7] and in experiment [8] were 76.4% and 74%, respectively.

On to `Cc1ccc(Cc2ccc(C)cc2)cc1`, for which the growth was 101% in experiment [1]; 91.2% in experiment [2]; 97.5% in experiment [3]; 102% in experiment [4]; 99.4% in experiment [5]; 107% in experiment [6]. For the same molecule, the growth was 100% in experiment [7] and 99.4% in experiment [8].

Turning to `O=S(=O)(OCCOS(=O)(=O)c1ccccc1)c1ccccc1`, the growth is 105% in experiment [1]; 86.4% in experiment [2]; 107% in experiment [3]; 102% in experiment [4]; 88% in experiment [5]; 87.4% in experiment [6]. For the same molecule, the growth in experiment [7] was 72.8%; in experiment [8] it was 101%.

Take `Cc1ccc(C)c2c1CCC2=O`: the growth is 103% in experiment [1]; 97.6% in experiment [2]; 93.3% in experiment [3]; 93.5% in experiment [4]; 94.7% in experiment [5]; 93.1% in experiment [6]. Further, the figures for the growth in experiment [7] and in experiment [8] were 96.7% and 100%, respectively.

As for `CC1=CC(=Nc2ccc(N(C)C)cc2)C=C(C)C1=O`, the growth in experiment [1] is 48.5%; in experiment [2], 74.1%; in experiment [3] it was 75.7%; in experiment [4], 93.8%; in experiment [5], 77%; in experiment [6], 83.5%. Besides, the growth in experiment [7] was 96.1%; in experiment [8], 87.5%.

As to `O=C(O)Cc1ccccn1`, the growth is 110% in experiment [1]; 101% in experiment [2]; 104% in experiment [3]; 105% in experiment [4]; 100% in experiment [5]; 104% in experiment [6]. Also, the figures for the growth in experiment [7] and in experiment [8] were 111% and 104%, respectively.

With `O=[N+]([O-])c1c(O)c(CNCCCO)cc(CNCCCO)c1O`, the growth in experiment [1] was 113%; in experiment [2], 119%; in experiment [3] it was 111%; in experiment [4], 96.3%; in experiment [5], 112%; in experiment [6] it was 97.4%. The growth in experiment [7] is 106%; in experiment [8], 138%.

For the molecule `Cc1cc(Nc2ccc3c(c2)OCO3)c2cc3c(cc2n1)OCO3`, the growth is 44.6% in experiment [1]; 69.8% in experiment [2]; -68.2% (active) in experiment [3]; 10.3% in experiment [4]; 7.08% (active) in experiment [5]; 23% in experiment [6]. For the same molecule, the figures for the growth in experiment [7] and in experiment [8] were 45.7% and 9.98% (active), respectively.

As for `CC(=O)N(C)N=Nc1ccc(C)cc1`, the growth in experiment [1] is 102%; in experiment [2], 90.1%; in experiment [3], 103%; in experiment [4], 98.6%; in experiment [5], 106%; in experiment [6] it was 101%. The growth is 91.5% in experiment [7] and 118% in experiment [8].

As for `CC(=O)c1cccc(N(C)S(=O)(=O)c2ccc(C)cc2)c1`, the growth in experiment [1] is 87.8%; in experiment [2], 82.8%; in experiment [3], 8.55% (active); in experiment [4], 81.7%; in experiment [5], 60.5%; in experiment [6], 94%. For the same molecule, the growth in experiment [7] was 82.6%; in experiment [8], 49.8%.

Consider `C=CCc1cc(OC)c(OC)c(OC)c1`, for which the growth in experiment [1] was 108%; in experiment [2], 96.1%; in experiment [3], 108%; in experiment [4], 91.8%; in experiment [5], 113%; in experiment [6], 99.1%. The growth in experiment [7] is 100%; in experiment [8], 88.7%.
